Data: PubChem BioAssay AID868 (SRMLSC, 2007)
The campaign covered roughly 190,000 compounds. About 3,500 (1.8%) were called active. Only a selection was taken, and actives are over-represented in it overall. A number with no mark means an inactive call.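 How the source made its calls: active means inhibition above a set limit, 3 SD over mean compound inhibition (cut at about 8.4% in these data); inactive means the rest.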

experiment: RAM signaling blockers in budding yeast – dse1pr::URA3 reporter, 5-FOA selection, primary screen (AID 868);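 further: 0% = DMSO-only wells with no growth and 100% = 10 µM 1-NA-PP1 full growth; inhibition rescues growth on 5-FOA so higher OD means more RAM inhibition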; settings: S. cerevisiae dse1pr::URA3 reporter, 5-FOA growth OD615, 2 d; at 50 µM; active compounds read high; analog-sensitive cbk1-as2 kinase mutant strain

Row | Compound | inhibition
1 | CCc1nnc(NC(=O)CCC(=O)NCc2ccccc2OC)s1 | 1.08%
2 | COC(=O)c1ccc(NCC(=O)c2ccccc2)cc1 | 0.14%
3 | CN(C)c1ccc(C2Nc3ccccc3C(=O)N2NS(=O)(=O)c2ccccc2)cc1 (stereo unspecified) | 1.39%
4 | Cc1cccc(-n2cnc(C(=O)NNC(=S)Nc3ccccc3)c2)n1 | 1.6%
5 | CC(C)Oc1ccccc1C(=O)NC(CO)C(=O)O (stereo unspecified) | 1.42%
6 | CCOC(=O)/C(C#N)=C/c1ccc(N2CCCCC2)cc1 | 1.57%
7 | COc1cc(/C=C/C(=O)O)cc(S(=O)(=O)Nc2ccccc2SC)c1OC | 5.01%
8 | CCOC(=O)NN1C(=O)c2ccccc2NC1c1ccccc1O (stereo unspecified) | -0.54%
9 | COc1ccc(/C=C2\SC(=S)N(CC(=O)NNC(=O)c3ccncc3)C2=O)cc1 | 4.19%
10 | CC(C)CCN1C(=O)c2ccc(C(=O)Nc3cccc(S(N)(=O)=O)c3)cc2C1=O | 9.03% (active)
11 | COc1ccc(C2C(C(C)=O)=C(O)C(=O)N2CCc2c[nH]c3ccccc23)cc1 (stereo unspecified) | 3.37%
12 | S=C1Nc2cc(Cl)ccc2Sc2ccccc21 | 0%
13 | Cc1ccc(NC(=S)NC(=O)c2ccc(-c3ccccc3)cc2)c(C)c1 | 8.7% (active)
14 | CCOc1ccc(CN(Cc2ccco2)C(c2cccs2)c2nnnn2C(C)(C)C)cc1 (stereo unspecified) | 15.1% (active)
15 | Cn1c(-c2ccc(F)cc2)cnc1SCC(=O)NCc1ccco1 | 1.92%
16 | O=C(NCCc1ccco1)c1nn(Cc2ccccc2)c(=O)c2ccccc12 | 11.2% (active)
17 | O=C(COc1ccccc1)Nc1ccc(N2CCN(C(=O)c3cccs3)CC2)cc1 | 6.82%
18 | Nc1nc(SCc2ccc([N+](=O)[O-])cc2)c2ncn(C3OC(CO)C(O)C3O)c2n1 (stereo unspecified) | 1.26%
19 | COc1cccc(OC)c1C(=O)Nc1ccc(N2CCCCC2)cc1 | 0.91%
20 | COc1cccc(CNn2cn[nH]c2=S)c1OCc1ccccc1 | 1.01%
21 | COc1cc(C2C(C(=O)c3ccc(C)o3)=C(O)C(=O)N2CCc2ccccc2)ccc1O (stereo unspecified) | 9.49% (active)
22 | Cc1ccccc1C(=O)Nc1ccc(N2CCCCCC2)cc1 | 1.43%
23 | CC(C)Nc1nnc(SCC(=O)/C=C2\N(C)c3ccccc3C2(C)C)s1 | 10.6% (active)
24 | COCC(C)n1c(C)cc(C(=O)COc2ccc(C)nc2[N+](=O)[O-])c1C (stereo unspecified) | 1.49%

Row | Compound | inhibition
25 | O=C(CSc1ccc(-c2ccccc2)nn1)NCC1CCCO1 (stereo unspecified) | 2.21%
26 | O=C(NN1C(=O)C2C3C=CC(O3)C2C1=O)c1ccncc1 (stereo unspecified) | 2.74%
27 | C=CCn1cc(-c2cccc(C(F)(F)F)c2)cc(C#N)c1=O | 1.24%
28 | OCCC1CN(Cc2ccccc2-c2ccco2)CCN1Cc1ccsc1 (stereo unspecified) | 0.13%
29 | COc1cc(OC)cc(-c2nnc(N(C)C(=O)c3ccncc3)s2)c1 | 0.96%
30 | Cc1ccnc(NS(=O)(=O)c2ccc(NC(=O)c3ccc(S(=O)(=O)N(C)C)cc3)cc2)n1 | -0.41%
31 | COc1ccc(C(=O)CSc2nnc(COc3ccccc3)n2Cc2ccco2)cc1 | 9.29% (active)
32 | Cc1cccc(CC(=O)Nc2c3c(nn2-c2cccc(Cl)c2)CS(=O)C3)c1 (stereo unspecified) | 9.78% (active)
33 | COCc1c(N)c(C)nc(Cl)c1C#N | 0.6%
34 | NS(=O)(=O)c1cccc(NC(=O)CSc2nc3ccccc3n2-c2ccccc2)c1 | 6.21%
35 | COC(=O)[C@H](C)[C@H]1C[C@]1(C)[C@H](NC(=O)OCc1ccccc1)c1ccccc1 | 8.31%
36 | O=C(/C=C/c1ccc(Cl)cc1)Nc1ccc(S(=O)(=O)Nc2ncccn2)cc1 | 8.46% (active)
37 | O=C(OCc1ccc(Br)cc1)c1cccc(-c2nnc(-c3ccccc3)o2)c1 | 12% (active)
38 | COC(=O)c1cc2nc(-c3ccccc3)cc(C(F)(F)F)n2n1 | 4.75%
39 | CCNC(=O)CC1C(=O)N(c2ccc(F)cc2)C(=O)N1Cc1cccs1 (stereo unspecified) | 0.28%
40 | Cc1cc(=O)[nH]c(N/N=C/c2c(C)nn(-c3ccccc3Cl)c2Cl)n1 | 1.7%
41 | N#Cc1nc(Cc2ccccc2)oc1NCCc1ccccc1 | 2.28%
42 | CCC(C(=O)OCC(=O)Nc1c(Cl)cc(Cl)cc1Cl)c1ccccc1 (stereo unspecified) | 12.2% (active)
43 | O=C(CSc1nc2ccccc2[nH]1)N/N=C/C=C\c1ccccc1[N+](=O)[O-] | 0.9%
44 | Cc1ccsc1C1C(C#N)=C(N)OC2=C1C(=O)CC(C)C2 (stereo unspecified) | 2.12%
45 | COc1ccc(C2CC(=O)n3c(nc4ccccc43)S2)cc1OC (stereo unspecified) | 3.3%
46 | Cc1cc(NS(=O)(=O)c2ccccc2)no1 | 1.83%
47 | Cc1c(CN2CCCCC2)c(O)n(CCO)c(=O)c1C#N | 1.68%
48 | COc1ccc(C(=O)/C=C/Nc2ccccn2)cc1 | 2.71%

Row | Compound | inhibition
49 | COc1ccc(-c2noc(-c3ccc(C)cc3)n2)cc1 | 7.68%
50 | CCc1ccc2nc3sc(C(=O)Nc4nnc(CC)s4)c(N)c3cc2c1 | 8.98% (active)
51 | Cc1ccc(NC(=O)CN(C)CC(=O)Nc2cccc(F)c2)cc1[N+](=O)[O-] | 1.7%
52 | Cc1c(C=O)n(C)n(-c2ccccc2)c1=O | 2.38%
53 | COc1ccc(OCC(=O)Nc2ccc(N3CCC(C)CC3)cc2)cc1 | -0.73%
54 | Cc1csc(NC(=O)c2ccc(-c3ccc(Cl)cc3Cl)o2)n1 | 0.54%
55 | COc1ccc(C(=O)OCC(=O)NCC2CCCCC2)cc1S(=O)(=O)N1CCCc2ccccc21 | 2.15%
56 | OC1CSc2nc3ccccc3n2C1 (stereo unspecified) | 0%
57 | Cc1ccc(NC(=O)Cn2cccc2C2=NC(c3ccccc3)CO2)c(C)c1 (stereo unspecified) | 0.92%
58 | CC(C)c1csc(CN2CCC(CO)(Cc3ccccc3)CC2)n1 | 1.22%
59 | CCCSc1nc(NCc2ccco2)c2c3c(sc2n1)COC(C)(CC)C3 (stereo unspecified) | 13.4% (active)
60 | CCOc1cc(NS(=O)(=O)c2ccc(OC)cc2)c(OCC)cc1NC(C)=O | 3.5%
61 | CNc1[nH]ncc1[N+](=O)[O-] | 0.14%
62 | COC(=O)[C@H](Cc1ccccc1)NC(=O)[C@@H]1C[C@H]1[C@@H](NC(=O)OCc1ccccc1)c1ccccc1 | 1.21%
63 | O=C(CCCNS(=O)(=O)c1cccc2nsnc12)NCCN1CCN(c2ccccc2F)CC1 | -1.28%
64 | Cc1sc2nc(CSCC(=O)Nc3c(Cl)cccc3Cl)[nH]c(=O)c2c1C | 4.58%
65 | COc1ccccc1CNC(=O)CCCn1c(=O)c2ccccc2n(CC(=O)NC2CCCC2)c1=O | 1.5%
66 | O=C(CCN1C(=O)/C(=C/c2cccs2)SC1=S)NNC(=O)c1cccc(O)c1 | 9.69% (active)
67 | CN(CC(=O)N1CCN(c2ccccc2)CC1)S(=O)(=O)c1cccs1 | 1.71%
68 | Cc1ccc(C2CC(=O)NC(SCC(=O)OCc3ccccc3)=C2C#N)o1 (stereo unspecified) | 0.38%
69 | O=C(NNC(=O)c1cc2c(s1)CCCC2)c1ccccc1 | 9.1% (active)
70 | CCOc1ccccc1/C=N/NC(=O)CNC(=O)COc1ccccc1 | 1.01%
71 | NS(=O)(=O)c1cccc(NC(=O)COC(=O)/C=C/c2ccco2)c1 | 0.38%
72 | Cc1c(C(=O)NCCN2C(=O)S/C(=C\c3cccs3)C2=O)cccc1[N+](=O)[O-] | 2.49%

Row | Compound | inhibition
73 | COc1cc(C)c(S(=O)(=O)N2CCOCC2)c(C)c1C | 0.98%
74 | Cc1cccc(NS(=O)(=O)c2ccc(C)c(C(N)=O)c2)c1 | 0.63%
75 | Cc1cccc(Cn2c(SCCO)nc3c2c(=O)n(C)c(=O)n3C)c1 | 0.88%
76 | O=C(Nc1ccnc(-c2ccncc2)n1)c1cccs1 | -0.85%
77 | Clc1ccccc1CSc1nnc(-c2ccco2)c(-c2ccco2)n1 | 16% (active)
78 | O=C(NCc1ccccc1)C1CCCN(c2nc3ccsc3c(=O)s2)C1 (stereo unspecified) | 3.39%
79 | COc1ccc(C(CC(=O)O)NC(=O)Cc2ccccc2)cc1 (stereo unspecified) | 0.54%
80 | Nc1nnc(SCC(=O)Nc2ccc3nc(SCC(=O)Nc4ccccc4)sc3c2)s1 | 9.31% (active)
81 | CCCCc1nc(NCCN)c(C#N)c2c1CSC(C)(C)C2 | 1.35%
82 | COC(=O)CSc1nc2c(c(C3CC=CCC3)c1C#N)CCC2 (stereo unspecified) | 8.53% (active)
83 | Cc1ccc(S(=O)(=O)NCCc2nnc3ccc(SCc4cccnc4)nn23)cc1 | 0.39%
84 | O=C(CSc1ccccc1)Nc1nnc(/C=C/c2ccccc2)s1 | 3.72%
85 | CCC(C)(C)c1ccc(Oc2ccc(NC(=O)COC(=O)C3=COCCO3)cc2)cc1 | 12.6% (active)
86 | CCCCc1nc(NCc2ccccc2)c(C#N)c2c1CCCC2 | 8.74% (active)
87 | COc1cc(NC(=S)N2CCCC(C)C2)cc(OC)c1OC (stereo unspecified) | 2.19%
88 | COc1c(C)cc(C(=O)C2CCCN(S(=O)(=O)c3c(C)noc3C)C2)cc1C (stereo unspecified) | 5.32%
89 | CC1CCN(C(=S)c2cccc([N+](=O)[O-])c2)CC1 | -0.74%
90 | CC(=O)Nc1ccc(Sc2ccccc2C(=O)N2CCCC2)cn1 | 1.82%
91 | Cc1ccccc1-c1nc(CS(=O)(=O)CC(=O)N2CCc3ccccc3C2)c(C)o1 | 3.54%
92 | CCSc1nnc(-c2cc3c(s2)-c2ccccc2CC3)o1 | 2.39%
93 | C=CCc1ccccc1OCC(=O)N/N=C/c1ccccc1OCC | 12.4% (active)
94 | CCCCOC(=O)Nc1sc2nc(C)cc(C)c2c1-n1cccc1 | 9.53% (active)
95 | CCOC(=O)CSc1nnc(-c2cccc(Br)c2)o1 | -0.68%
96 | COc1ccc(CC(=O)NCc2nnc(SCC(=O)Nc3nccs3)n2C)cc1 | 6.82%
